Data as given in PubChem BioAssay (NCI).
About 83,000 compounds went through this panel and 20% of them were active in at least one assay; those are over-represented in the sample as a whole.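 Testing used 96-well plates and a 48-hour single-concentration exposure. Example: -40 means 40% of the starting cells died.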 A number with no mark means an inactive call. Activity calls are given as the source filed them.

What follows are molecules tested on ACHN renal (assay: NCI-60 one-dose screen, 48 h (100 = growth as untreated, 0 = no growth, -100 = all killed)). Details: 10 µM unless noted.
Protocol: Growth inhibition of the ACHN human tumor cell line is measured as a screen for anti-cancer activity. Cells are grown in 96 well plates and exposed to the test compound for 48 hours. Compounds are tested at a single concentration, which is 10^-5 M for most compounds. The reported endpoint is percent growth (GI% or GIPRCNT), where numbers from 0 - 100% represent growth inhibition, and numbers from -100% - 0 represent cell death. For example, a value of 40 represents 60% growth inhibition. A value of 0 means no net growth occurred over the course of the experiment. A value of -40 indicates 40% of cells at the beginning of the experiment died by the end of the experiment. A value of -100 means all cells are dead at the end of the experiment.
NCI-60 Human Tumor Cell Lines Screen was performed using the standard one-dose NCI protocol, which is described in more detail at https://dtp.cancer.gov/discovery_development/nci-60/default.htm.
Compounds with GIPRCNT values below 10 were considered active. Activity score was based on GIPRCNT using the following formula: […]
Score is 0 for GIPRCNT values of 100 or above, 50 for GIPRCNT values of 0, and 100 for GIPRCNT values of -100.
In the case of `COc1cc2c(cc1OCCCCCn1c(-c3ccc(OCc4ccccc4)cc3)nc3cc(N4CCOCC4)ccc31)N=C[C@@H]1CCCN1C2=O`, the growth is reported as -54.5% (active). `Cn1c(=O)c2c(nc(Br)n2CCC(=O)Nc2ccc(F)cc2)n(C)c1=O` gave a growth of 102%. In the case of `COc1ccc(OC)c2c1[nH]c(=O)c1c3ccccc3cn21`, the growth is reported as -84.6% (active). `Cn1cnc([N+](=O)[O-])c1S(=O)(=O)Oc1ccc(Cl)cc1` was tested, and the growth was -70.8% (active). `Clc1ccc2nc(Cl)c3ccccc3c2c1` was tested, and the growth was 1.26% (active). For `O=C(Nc1ccc(OCc2nnc(-c3ccccc3)o2)c(F)c1)Nc1ccc(Cl)c(C(F)(F)F)c1`, the growth was 9.47% (active). In the case of `CCCc1cccc(CCC)c1O`, the growth is reported as 115%. Work on `CCN(CC)c1ccc(CN(CC(=O)c2ccc(Cl)c(Cl)c2)Cc2ccccc2)cc1` yielded a growth of 107%. In the case of `COc1cc2c(C#N)n3c(c2cc1OC)C(=O)C(c1ccccc1)Oc1ccccc1-3` (stereo not given), the growth is reported as 54.3%. For `O=C(CCc1nnc2sc(-c3ccc(Cl)cc3Cl)nn12)c1nc2ccccc2[nH]1`, the growth was -89.7% (active). With `CCC1=C(c2ccc(OC)cc2)C(C)(C)Oc2cc(O)c(CN3CCCC3)cc21` the growth was 82.6%. Work on `COc1ccc(OC)c(NC(=O)c2cc3oc4ccccc4c3cc2O)c1` yielded a growth of 98.7%. For `C=C1c2c(C)nn(-c3ccc(C#CCOC4OC(CO)C(O)C(O)C4O)cc3)c2N(C)C23C[C@H]1C1(C)c4c(C)nn(-c5ccc(C#CCOC6OC(CO)C(O)C(O)C6O)cc5)c4N(C)C(C)(C[C@H]12)C3` (stereo not given in full), the growth was 27.7%. For `Cc1c(C(N)=O)sc2ncn(Cc3ccccc3)c(=O)c12`, the growth was 99.6%. In the case of `Clc1ccc([C@@H]2C[C@@H]3Cc4cc(Br)c5ccccc5c4N2O3)c(Cl)c1`, the growth is reported as 81.6%. For `CCCCCCCCCCCCCCCCCC1=NC(C)(C)CN1CCO`, the growth was -49.2% (active). Molecule `O=C(Nc1ccc(C2=NCCCN2)cc1)Nc1ccc(C2=NCCCN2)cc1` has a growth of 87.7%. `Clc1ccccc1[C@@H]1C[C@@H]2Cc3cc(Br)c4ccccc4c3N1O2` gave a growth of 53.5%. In the case of `C[C@]12CC[C@@H]3c4ccc(O)c([N+](=O)[O-])c4CC[C@H]3[C@@H]1CC[C@@H]2NS(=O)(=O)c1ccc(C(F)(F)F)cc1`, the growth is reported as 3% (active). For `c1coc([C@@H]2C[C@@H]3Cc4ccc5ccccc5c4N2O3)c1`, the growth was 107%. `N#Cc1c(N2CCOCC2)nc2sc3cc(Cl)ccc3n2c1=N` showed a growth of 98.3%. `C=C(C[C@@](O)(C(=O)Oc1ccccc1)C(=O)C1CCCCC1)c1ccccc1` gave a growth of 112%. Molecule `Cc1nn(-c2ccccc2)c(Cl)c1C(CC(=O)c1ccc(Cl)cc1)CC(=O)c1ccc(Cl)cc1` has a growth of 88.4%. `Cc1ccsc1/C=C/C1=NCCCN1C` gave a growth of 101%. `CC(NC(=O)C(C)Oc1ccc(Cl)cc1Cl)C(=O)O` (stereo not given) gave a growth of 109%. In the case of `Cc1c(NCc2nnc3n(Cc4ccccc4)c(=O)c4c5c(sc4n23)CCCC5)c(=O)n(-c2ccccc2)n1C`, the growth is reported as 96%. With `O=C(Nc1cccc([N+](=O)[O-])c1)c1cccc(C(=O)Nc2cccc([N+](=O)[O-])c2)c1` the growth was 64.7%. Molecule `O=C1Cc2cc(CCn3cncn3)c(Cl)cc2N1` has a growth of 74.6%. In the case of `CO[C@H]1/C=C/O[C@@]2(C)Oc3c(C)c(O)c4c(O)c(c(/C=N/N5CCN(C)CC5)c(O)c4c3C2=O)NC(=O)/C(C)=C\C=C\C(C)[C@H](O)[C@@H](C)[C@@H](O)[C@@H](C)[C@@H](OC(C)=O)[C@@H]1C` (stereo not given in full), the growth is reported as 82.1%. `Fc1ccc(-c2nnc(/C=C/c3cn(-c4ccccc4)nc3-c3ccccc3)o2)cc1` was tested, and the growth was 90.9%. `CC(c1cc(Cl)ccc1O)c1cc(Cl)ccc1O` was tested, and the growth was 41.4%. Work on `COc1ccc2c(c1)nc(N)c1c3cc(OC)c(OC)cc3cn21` yielded a growth of 46.4%. `COc1ccc(/C=C2\NC(=S)NC2=O)cc1` showed a growth of 94%. Molecule `Cn1c(=O)c2nc(SCc3ccccc3)n(C)c2n(C)c1=O` has a growth of 99.1%. `CCOC(=O)c1c(NC(=O)C2CCCCC2C(=O)O)sc2c1CCCC2` (stereo not given) was tested, and the growth was 98.2%. Work on `NC(N)=NN=c1c(=O)c2ccccc2c1=O` yielded a growth of 78%. For `COc1ccc2c(c1)C(=O)c1c-2c(OCCN(C)C)nc2cc(OC)ccc12`, the growth was -78.6% (active). For `Cc1c(N(C)CS(=O)(=O)O)c(=O)n(-c2ccccc2)n1C`, the growth was 101%. `O=[N+]([O-])c1ccc2c(c1)S(=O)c1cc([N+](=O)[O-])ccc1N2` was tested, and the growth was 96.7%. For `CSC1=Nc2c(c(C)c(-c3ccccc3)n2CCCN2CCCCC2)C2=NC(=O)C[C@H](C)N12`, the growth was 66.8%.
